Laboratory results from PubChem BioAssay AID463173 (ICCB-Longwood Screening Facility, Harvard Medical School, 2010).
About 4,300 (8.3%) of roughly 52,000 compounds were called active. The sample holds actives, similar compounds and a random draw of the others, so the mix is not that of the screen. Rule as the data show it: active = survival mostly below about 52% (no sharp cut-off); inactive = mostly above about 56%.

System: DeltatarO mutant
Test: S. aureus survival, RN4220 and DeltatarO strains – OD600, teichoic acid synthesis inhibitors, primary screen (AID 463173)
Conditions: S. aureus RN4220 wild type/DeltatarO growth, OD600, 18 h, stronger effect = lower value, screened at 18.75 µg/mL (by protocol)

SMILES	survival
CCCCNc1cc(NC2CCCCC2)c2c3c(onc13)-c1ccccc1C2=O	92% (inactive)
CCOc1ccc(CNC(=O)c2ccc(NC(=O)c3nsc4ccccc34)cc2)cc1	79% (inactive)
Cc1ccccc1NC(=O)CSc1nc2nccnc2c(=O)n1CCc1c[nH]c2ccccc12	40% (active)
COc1ccccc1NC(=O)c1c(NC(=O)c2cccs2)sc2c1CCC(C(C)(C)C)C2 (stereo not given)	139% (inactive)
O=C(C1CCC1)N1CCc2cc(S(=O)(=O)NCc3ccc(F)cc3)ccc21	93% (inactive)
CCCCn1c(=NC(=O)C(C)(C)Oc2ccc(Cl)cc2)c(C(=O)OCC)cc2c(=O)n3ccccc3nc21	60% (inactive)
Cc1cccc(C)c1OCCn1c(CCNC(=O)C2CCCCC2)nc2ccccc21	57% (inactive)
CC1CCCCN1C(=O)CSc1nc2ccccc2c(=O)[nH]1 (stereo not given)	82% (inactive)
CCn1cnc2cc(NCc3ccc(N(C)C)cc3)ccc21	72% (inactive)
COc1ccc2cc3cc(C(=O)Nc4ccccc4C)oc3nc2c1	116% (inactive)
COc1ccc(CNC(=O)Cn2nc(N3CCN(c4ccccc4)CC3)ccc2=O)c(OC)c1	-2% (active)
Cc1ccc(NS(=O)(=O)c2ccc3c(c2)NC(=O)CCS3)cc1C	79% (inactive)
CNC(=O)C1CCC(Cn2c(=O)c3sccc3n(CC(=O)Nc3cc(C)cc(C)c3)c2=O)CC1 (stereo not given)	70% (inactive)
CC1=C(C(=O)NCc2cccc(Br)c2)C2(CCCCC2)OC1=O	83% (inactive)
O=C(Cc1csc2ccccc12)NCc1cccc(Br)c1	84% (inactive)
COc1ccc(-n2c(-c3cccc(F)c3)nc3c(cnn3-c3ccc(C)cc3)c2=O)cc1	96% (inactive)
O=C1c2[nH]nc(-c3ccccc3O)c2C(c2cccc(Cl)c2)N1Cc1cccnc1 (stereo not given)	65% (inactive)
Cn1c(COc2ccccc2C(C)(C)C)nc2ccccc21	5% (active)
Cc1ccc(N(C)S(=O)(=O)c2nnc(NC(=O)c3ccco3)s2)cc1	57% (inactive)
Cc1cc2nc(-c3ccc(OCc4ccccc4C)cc3)cc(C(F)(F)F)n2n1	13% (active)
COc1cccc(Nc2nc3ccccc3c3nncn23)c1	89% (inactive)
Cc1cc(C)c2oc(C(=O)Nc3c(C(=O)Nc4ccccc4)oc4ccccc34)cc(=O)c2c1	51% (active)
CCn1c(=O)cc(OCC(=O)Nc2ccc(C)c(F)c2)c2ccccc21	60% (inactive)
CCOc1ccc(NC(=O)C(C)Sc2nnc3cc(C)c4ccccc4n23)cc1 (stereo not given)	73% (inactive)
COc1cc(NC(=O)Cn2cnc3c2c(=O)n(C)c(=O)n3C)c(OC)cc1Cl	65% (inactive)
COc1cc(CN2CCc3nc(N4CCN(c5ccccc5F)CC4)ncc3C2)ccc1OC(C)C	118% (inactive)
O=c1ccc2cc(S(=O)(=O)Nc3ccc(OC(F)(F)F)cc3)ccc2[nH]1	91% (inactive)
Cc1ccc(S(=O)(=O)NC(C)(C)CN2CCCCC2)cc1	96% (inactive)
CCCCOc1cccc(C(=O)Nc2ccc3oc(-c4cccnc4)nc3c2)c1	46% (active)
O=C(CSc1ncn(-c2ccccc2)n1)NC1CCCCC1	61% (inactive)
